# High-throughput results (PubChem)
# Compounds with a hit are over-represented: about 7.4% of the library has one in this group of screens.
# HEK cytotox = kills HEK 293 cells; AID 1345083; Potency, µM (top dose mostly 115 µM), hits mostly inhibitors; 94,000 compounds, 6.6% hits; HEK 293 viability, ATP luminescence (CellTiter-Glo), 48-72 h; note: nearly all actives have a fitted effect of over 60% in size
#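 qHTS cytotoxicity; HEK 293, 250 cells/well; compound pinned; 48 or 72 hr, 37 degree Celsius, 5% CO2, 95% humidity; CellTiter-Glo, 10 min RT; luminescence (ATP).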
# NIH3T3 tox = kills NIH 3T3 cells. 94,000 compounds, 4.3% hits. NIH 3T3 viability, CellTiter-Glo ATP luminescence, 48-72 h. Potency, µM (titrated, usually from 96.7 µM), hits mostly inhibitors. AID 1345082; note: nearly all actives have a fitted effect of over 55% in size
#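 Viability of NIH 3T3 cells after 48 or 72 hr compound treatment at 37 °C was assessed by CellTiter-Glo, with luminescence imaged following a 10 min room-temperature step.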
# Luciferase inh = Photinus pyralis luciferase inhibition. 76,000 compounds, 2.5% hits. P08659. Potency, µM (top dose mostly 115 µM), most hits filed as inhibitors. AID 1347043. purified P. pyralis luciferase, luminescence, biochemical; note: nearly all actives have a fitted effect of over 65% in size
#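 Cell-free enzyme assay, 10nM P. pyralis luciferase, luciferin and ATP each at 10uM. Inhibition profiled over a 6-point titration, read as luminescence.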
# NPR1 antag = human Npr1 receptor antagonism | P16066 | HEK293 hNpr1 GloSensor cGMP, ANP-stimulated luminescence | Potency, µM (doses to about 46.3 µM), usual class: inhibitors | 76,000 compounds, 1.6% hits; calls by dose curve; note: nearly all actives have a fitted effect of over 60% in size
# Target sequence (P16066 whole entry, looked up): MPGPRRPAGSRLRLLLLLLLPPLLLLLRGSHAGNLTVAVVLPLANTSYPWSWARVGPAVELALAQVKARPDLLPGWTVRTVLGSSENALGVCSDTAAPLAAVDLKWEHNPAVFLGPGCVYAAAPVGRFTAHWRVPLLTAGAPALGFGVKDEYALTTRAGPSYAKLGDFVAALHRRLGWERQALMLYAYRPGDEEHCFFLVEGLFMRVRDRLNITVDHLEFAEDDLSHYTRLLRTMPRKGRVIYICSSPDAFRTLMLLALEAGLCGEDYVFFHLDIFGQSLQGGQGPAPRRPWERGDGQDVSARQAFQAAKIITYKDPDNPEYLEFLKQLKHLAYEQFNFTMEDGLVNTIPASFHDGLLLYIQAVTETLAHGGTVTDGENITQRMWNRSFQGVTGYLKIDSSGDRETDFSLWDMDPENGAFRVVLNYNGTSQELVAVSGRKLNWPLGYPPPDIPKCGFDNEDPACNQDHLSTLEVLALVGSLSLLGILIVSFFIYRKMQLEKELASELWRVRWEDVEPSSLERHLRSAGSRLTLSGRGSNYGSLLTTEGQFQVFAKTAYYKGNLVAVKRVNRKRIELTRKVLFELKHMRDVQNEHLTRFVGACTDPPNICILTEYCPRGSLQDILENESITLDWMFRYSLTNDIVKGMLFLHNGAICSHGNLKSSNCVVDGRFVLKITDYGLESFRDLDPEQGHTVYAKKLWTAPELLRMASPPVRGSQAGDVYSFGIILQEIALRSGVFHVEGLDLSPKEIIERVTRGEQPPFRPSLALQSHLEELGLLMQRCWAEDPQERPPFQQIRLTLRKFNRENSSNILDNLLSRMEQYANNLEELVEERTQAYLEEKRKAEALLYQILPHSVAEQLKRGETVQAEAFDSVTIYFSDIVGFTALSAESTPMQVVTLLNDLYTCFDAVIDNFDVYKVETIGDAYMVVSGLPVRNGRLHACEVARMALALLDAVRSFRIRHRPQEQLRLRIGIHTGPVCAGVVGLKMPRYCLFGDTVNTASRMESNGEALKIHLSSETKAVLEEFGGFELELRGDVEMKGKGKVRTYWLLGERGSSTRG
#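 Compound pre-incubated 30 min at room temperature on GloSensor-loaded HEK293 cells stably carrying hNpr1 and the pGS-40F cGMP biosensor. Stimulation uses hNppA at 0.1 nM final; luminescence is taken at baseline and 20 min post-agonist.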
# SNCA expr inhib = SNCA gene expression inhibition | HEK-293 SNCA-luciferase knock-in, luminescence, 24 h | Potency, µM (series often up to 57.2 µM), actives largely listed as inhibitors | 140,000 compounds, 0.17% hits | AID 1671194; note: nearly all actives have a fitted effect of over 45% in size
# SNCA viab count = reduces viability of HEK-293 SNCA reporter cells. HEK-293-SNCA-luc viability, GF-AFC fluorescence, 24 h. 150,000 compounds, 0.12% hits. Potency, µM (top dose mostly 57.1 µM), most hits filed as cytotoxic; note: nearly all actives have a fitted effect of over 30% in size
#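 Cytotoxicity counterscreen: after 24 h compound treatment of genome-edited SNCA-luciferase HEK-293 cells, live-cell protease substrate GF-AFC read by fluorescence after 30 min; activity scaled between DMSO (0%) and medium-only (-100%), curves Hill-fitted.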
# Hits are given with their value; i = inactive; ? = inconclusive; nt = no result shown; ! = a repeat was not active; [ ] = dose if it differs, or a comment. Unless noted, calls come from the whole dose curve; as a rule, active = well fitted curve in the direction sought with a large enough effect; inconclusive = small, poorly fitted or top-dose-only effect, or another doubt; inactive = no such curve, though single readings can be large; an effect the other way counts as inactive or inconclusive.
SMILES,HEK cytotox,NIH3T3 tox,Luciferase inh,NPR1 antag,SNCA expr inhib,SNCA viab count
CCCC(=O)NC1CN(c2ccnc3ccnn23)C1,i,i,nt,nt,i,i
COc1ccccc1CN1CC[C@H]2COC(=O)N2c2cc(F)ccc2C1,i,i,i,i,?,i
Cc1nc(C2CC23CCN(S(=O)(=O)c2c(C)noc2C)CC3)no1 (stereo not given),i,?,nt,nt,i,i
Cc1nn(-c2ccc(C(F)(F)F)cc2)c(C)c1[C@@H]1C=C[C@@H](NC(=O)COc2ccccc2)C1,?,?,i,i,i,i
COc1ccc(CCNC(=O)C2CCCN(Cc3cccc(-c4cccc(C)c4)c3)C2)cc1 (stereo not given),22µM,?,nt,nt,i,i
COc1ccccc1CNC(=O)CCC[C@H]1NC[C@@H]2C[C@H]1CN(Cc1ccccc1)C2,i,i,i,i,i,i
COc1ccc(CNC(=O)C2CCCN(Cc3cccc(-c4cccc(C)c4)c3)C2)cc1 (stereo not given),?,28µM,nt,nt,i,i
O=C(c1cc(F)cc(F)c1)N1CCC(Cc2nc(-c3ccc(F)cc3)no2)CC1,?,?,i,?,?,i
O=C(Cc1c[nH]c2ncc(-c3cccnc3)cc12)NC1CC1,i,71µM,i,i,i,i
O=C(NC1CN(c2ccnc3ccnn23)C1)c1cc(F)ccc1Br,i,i,nt,nt,i,i
COc1cccc(-c2cn3cc(C(=O)NCC(C)C)nc3s2)c1,22µM,?,nt,nt,i,i
COc1ccc(N2CCN(C(=O)C3CC(=O)N(c4n[nH]c5cccc(F)c45)C3)CC2)cc1 (stereo not given),39.8µM,i,i,i,i,i
Cc1cccc(N2CCN(C(=O)c3ccc4c(c3)N(C)C3CCCCCN3C4=O)CC2)c1 (stereo not given),39.8µM,?,i,i,?,i[12.5 µM]
CCS(=O)(=O)N1CCc2nc(-c3ccccc3)[nH]c2C1,i,i,nt,nt,i,?
CC(C)NC(=O)c1cn2cc(-c3ccccc3)sc2n1,71µM,?,nt,nt,i,i
CCCN(C)c1nccnc1OC1CCN(C(=O)C(CC)CC)C1 (stereo not given),?,?,32µM,i,i,i
CCCN1CCC2(CCN([S+](=O)([O-])c3cccs3)CC2)Oc2ccccc21,44.7µM,?,i,i,?,?
CCn1cc(-c2cc3c(cn2)CN(CCc2ccccc2)CCN3)cn1,?,?,i,i,i,i
CN(c1cc(=O)c2ccnc(Nc3ccn(C)n3)c2o1)C1CCOCC1,i,?,i,i,i,i
Cc1noc(C)c1-c1cc(-c2ccccc2F)cn2cncc12,79µM,?,i,i,i,i
Cc1noc(C)c1[S+](=O)([O-])N1CCC2(CC1)CC(c1cccc(C(F)(F)F)c1)=NO2,?,4.5µM,nt,nt,nt,nt
CC(C)NC(=O)c1ccc2nc(-c3ccccn3)oc2c1,45µM,?,nt,nt,?,i
O=C(NCc1cccc(Cl)c1)C1CCN(c2nn3cc(-c4ccc(F)cc4)nc3s2)CC1,nt,nt,nt,nt,i,i
COc1cccc(N2C(=O)NC(=NC3CCCCC3)C23CCN(C(=O)c2ccccc2)CC3)c1,i,32µM,nt,nt,i,i
COc1cccc(-c2cccc(C(=O)N3CCCC3C(=O)N3CCN(C)CC3)c2)c1 (stereo not given),i,i,nt,nt,nt,nt
SMILES,HEK cytotox,NIH3T3 tox,Luciferase inh,NPR1 antag,SNCA expr inhib,SNCA viab count
O=C(Nc1ncc(-c2cccc(F)c2)c2c1OCC2)c1ccc(F)c(Cl)c1,35µM,?,i,i,i,i
CC(=O)N1CCN(C(=O)C2CCCCN2Cc2ccc(-c3ccsc3)cc2)CC1 (stereo not given),i,i,nt,nt,i,i
O=C(Cc1c[nH]c2ncc(-c3cccc(OC(F)(F)F)c3)cc12)NCc1cccnc1,71µM,45µM,?,?,i,i
O=C(c1ccsc1)N1CCC(N2C(=O)C3(CCCCC3)C2c2ccncc2)CC1 (stereo not given),i,i,nt,nt,i,i
Cc1ccc(CN2CCCCC23Cc2ccccc2CNC3=O)cc1C (stereo not given),?,?,nt,nt,i,i
COc1ccccc1C(=O)N1CCCN(C)c2ccccc21,79µM,?,i,i,?,i
COc1cccc(C(=O)N2CCCC2C(=O)N2CCCC2c2nc3ccncc3[nH]2)c1 (stereo not given),i,i,nt,nt,i,i
COc1ccccc1CNC(=O)C1CCCN(c2nccc(Nc3ccccc3OC)n2)C1 (stereo not given),?,35µM,nt,nt,i,i[12.5 µM]
O=C(NCc1cccc(C(F)(F)F)c1)c1ccc2nc(-c3ccccn3)oc2c1,?,40µM,nt,nt,i,i
Cc1nn(-c2ccccc2)c2c1C(C)N(CC1CN(Cc3ccc(C(F)(F)F)cc3)C1)C2=O (stereo not given),32µM,40µM,nt,nt,nt,nt
COc1ccccc1Cn1c(=O)c(C(=O)N2CCN(C(=O)c3ccccc3)CC2)nc2cccnc21,i,i,nt,nt,i,i
O=C(CCNc1cnc2cnccn12)NCc1ccc(F)c(Cl)c1,i,?,i,i,i,i
Cc1ccc(OCCC2CCN(C(=O)CCn3nc(C)cc3C)C2)cc1 (stereo not given),50µM,?,i,?,i,i
COc1ccc(C(=O)NC2CCN(c3cc(-c4ccc(Cl)cc4)[nH]n3)CC2)c(C)c1,?,?,i,?,i,i
COCCNc1nc(-c2c(C)noc2C)cc2cc(C(C)C)oc12,71µM,?,i,i,i,i
CC1(C)[C@H](Cc2cc(CO)on2)C[C@@H]1NC(=O)c1cccnc1,i,i,i,i,i,i
Cc1ccc(CNC(=O)c2cccc3c2CCN3C(=O)c2ccc(F)cc2)o1,?,i,i,i,i,i
CC1=C[C@@H](CN2CCC(C(N)=O)CC2)[C@H](C(C)C)C[C@H]1Cc1nnc(-c2ccccc2F)o1,?,?,i,i,i,?
O=C(NCc1ccccc1F)c1ccc2nc(-c3cccnc3Cl)oc2c1,100µM,?,nt,nt,i,i
COc1cccc(-c2cccc(C(=O)N3CCN(C(=O)c4ccccc4C)CC3)c2)c1,?,?,nt,nt,i,i[12.5 µM]
COc1ccc(C(=O)NC2CCN(c3cc(-c4ccc(Cl)cc4)[nH]n3)C2)cc1F (stereo not given),40µM,?,i,i,?,i
CCN1c2cc(C(=O)Nc3cccc(C#N)c3)ccc2C(=O)N2CCCCCC21 (stereo not given),16µM,?,i,i,i,i[12.5 µM]
O=C(C1CCN(c2nccc(Nc3ccccc3Cl)n2)CC1)N1CCCCC1,?,?,nt,nt,i,i[12.5 µM]
O=C(CCl)N1CCC2(CC1)CC(c1cccc(C(F)(F)F)c1)=NO2,79µM,?,nt,nt,nt,nt
Cc1ccc(N2Cc3c(NCCCc4ccccc4)ncnc3N(C)CC2=O)cc1,?,?,i,i,i,i
CNC(=O)CCn1ncc2cc(OC3CCc4cccc(-c5cccc(OC)c5)c43)ccc21 (stereo not given),?,?,i,?,?,?
O=C(NCc1ccccc1F)c1ccc2nc(-c3ccccn3)oc2c1,71µM,?,nt,nt,i,i
COc1ccccc1-c1cnc(Nc2cccc(N[S+](C)(=O)[O-])c2)c2c1CCO2,40µM,20µM,?,32µM,?,?
